This passage reports cell viability results from the supplement of paper PMC8699584.

One may read the cell viability as a read-out of living cells in per cent, often relative to untreated cells.

The subject of one assay is Molm13. Kind of assay: cell viability relative to DMSO control (bortezomib = 0%); higher = less growth inhibition. Conditions: 10 nM; 72 h. In short, it runs like this: (§1)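 FLT3-ITD+ acute myeloid leukemia cells were dispensed onto a library of 679 approved and investigational compounds in 384-well plates, at 1000 cells per well in 50 µL and a single 10 nM dose, for 72 h. The screen was run in duplicate. Cell viability was read by CellTiter-Glo luminescence on an EnVision reader. Values were converted to percentages by per-plate linear regression between DMSO-treated cells (100%) and positive-control-treated cells (0%).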

The subject of the next assay is Mv4-11. The description is as above. The conditions noted are these: 10 nM; 72 h. In outline: as §1

± gives the standard deviation of the averaged measurements.

As to `COc1ccc(N(C(=O)Oc2c(C)cccc2C)c2ccnc(Nc3ccc(N4CCN(C)CC4)cc3)n2)c(OC)c1`, the values for the cell viability in the assay with Molm13 and with Mv4-11 were 94.5 ± 18% and 108 ± 5.2%, respectively.

For `COc1cc([C@@H]2c3cc4c(cc3[C@H](O)[C@H]3COC(=O)[C@@H]23)OCO4)cc(OC)c1OC` [Picropodophyllin (PPP)], the cell viability turned out to be 98.4 ± 8.1% in the assay with Molm13 and 109 ± 3.8% in the assay with Mv4-11.

Take `C/C(O)=C(\C#N)C(=O)Nc1cc(Br)ccc1Br`: the cell viability in the assay with Molm13 is 108 ± 6.6%; with Mv4-11 it was 114 ± 7.8%.

Regarding `N#C/C(=C\c1ccc(O)c(O)c1)C(N)=S`, the cell viability is 91.3 ± 7.4% with Molm13 and 104 ± 2.4% in the assay on Mv4-11.

On to `COC[C@H]1OC(=O)c2coc3c2[C@@]1(C)C1=C(C3=O)[C@@H]2CCC(=O)[C@@]2(C)C[C@H]1OC(C)=O` [Wortmannin], for which the results for the cell viability with Molm13 and in the assay with Mv4-11 were 114 ± 9% and 110.22 ± 0.09%, respectively.

On to `COc1ccc2c(c[n+](C)c3c4cc5c(cc4ccc23)OCO5)c1OC` [Chelerythrine (chloride)], for which the results for the cell viability in the assay with Molm13 and in the assay on Mv4-11 were 106 ± 10% and 108 ± 1.4%, respectively.

As to `O=C([O-])C(Cl)Cl.[Na+]` [Sodium†Dichloroacetate], the cell viability in the assay on Molm13 was determined as 74 ± 24%; with Mv4-11, 110.7 ± 0.021%.

`COc1ccc2c(c[n+](C)c3c4cc5c(cc4ccc23)OCO5)c1OC` [Chelerythrine chloride]: the cell viability in the assay with Molm13 was 115 ± 13%; in the assay with Mv4-11, 112 ± 6.5%.

Turning to `CN[C@@H]1C[C@H]2O[C@@](C)([C@@H]1OC)n1c3ccccc3c3c4c(c5c6ccccc6n2c5c31)C(=O)NC4` [Staurosporine], the cell viability in the assay on Molm13 is 11.9 ± 18%; in the assay on Mv4-11, 5.41 ± 3.4%.
